Results from PubChem BioAssay AID894 (National Center for Advancing Translational Sciences (NCATS), 2007).
The whole screen tested about 150,000 compounds, of which about 6,500 (4.3%) were called active. Another 12% or so got no clear call; they are omitted. This is one part of a sample in which actives are shown more often than they occur. The call rests on the fitted dose curve; in most records, active means well fitted inhibition curve with a large enough effect (not every such curve was filed as active); inconclusive means small, poorly fitted or top-dose-only effect, or another doubt; inactive means no such curve, though single readings can be large or run the other way.

biological target: 15-hydroxyprostaglandin dehydrogenase [NAD(+)] (Homo sapiens) (UniProt P15428); experiment: qHTS Assay for Inhibitors of HPGD (15-Hydroxyprostaglandin Dehydrogenase); conditions: purified HPGD, NADH fluorescence kinetic, PGE2 substrate; activity change, negative = inhibition: active compounds read low
Method in brief: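 NADH formation kinetics: reaction with 30 uM PGE2 and 1 mM NAD+ (final), 20 nM enzyme, Tris-HCl pH 8 with Tween 20, after 15 min compound preincubation at room temperature. Fluorescence change, last versus first of five reads.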
On the % scale 0 is the no-effect control and ±100 the full control effect; potency means the concentration at half of the fitted maximal effect.

Sequence of 15-hydroxyprostaglandin dehydrogenase [NAD(+)] (Homo sapiens) (P15428 whole entry, looked up): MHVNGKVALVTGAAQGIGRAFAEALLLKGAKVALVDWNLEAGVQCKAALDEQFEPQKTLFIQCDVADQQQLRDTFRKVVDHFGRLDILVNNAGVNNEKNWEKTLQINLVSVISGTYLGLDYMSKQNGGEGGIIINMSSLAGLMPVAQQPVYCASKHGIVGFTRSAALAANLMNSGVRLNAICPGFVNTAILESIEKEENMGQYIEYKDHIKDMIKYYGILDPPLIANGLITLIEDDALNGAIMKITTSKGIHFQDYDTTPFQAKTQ

Activity change, negative = inhibition, inactive:
CCCc1noc2c1/C(=N\O)CCC2 -17.1%
O=C1CCC[C@@H]2CC(N3CCCCC3)C[C@@H]3CCN1[C@H]23 (stereo not given in full) -1.93%
Cc1ccc(N(CC(O)CN2CCCC2)S(=O)(=O)c2ccccc2)cc1 (stereo not given) -2.29%
Cc1[nH]n(-c2cccc(Cl)c2)c(=O)c1-c1ccc(Cl)cc1 -13%
CCOC(=O)c1c(NC(=O)CSc2nnc(CN3CCOCC3)n2C)sc2c1CCCC2 -2.63%
CC1(C)CCCC2=C1CC1C(=O)N(c3ccccc3)C(=O)C1C2 (stereo not given) 0.735%
C[C@@]12CCC(=O)C=C1CC[C@H]1C2[C@@H](O)C[C@]2(C)[C@@H]1CC[C@@]2(O)C(=O)COC(=O)C1CCCC1 (stereo not given in full) 2.72%
CCCSc1nc2c(c(=O)[nH]c(=O)n2C)n1CCc1ccccc1 -20.7%
COC(=O)c1sccc1NC(=O)COc1ccc(Cl)cc1 -12%
COC(=O)c1nc2ccccc2s1 0.316%
COCCNC(=S)N/N=C/c1c(C)[nH]c2ccccc12 -19.3%
CC(=O)Nc1ccc(S(=O)(=O)Nc2nc3n(n2)C(c2ccccc2)CC(=O)N3)cc1 (stereo not given) -6.58%
CCN1CN(Cc2ccccc2)CNC1=S -9.5%
O=C(NNC1CC(=O)N(c2cccc(Cl)c2)C1=O)c1cccnc1 (stereo not given) -13.5%
Cc1cccc(N2CCN(C(=O)c3ccccc3NC(=O)C3CCCCC3C(=O)O)CC2)c1 (stereo not given) -8.91%
CC(NC(=O)CCC(=O)N1CCN(S(=O)(=O)c2ccc(Cl)cc2)CC1)c1ccccc1 (stereo not given) -5.29%
CC1=C(C/C=C(\C)CCCC(C)CCCC(C)CCCC(C)C)C(=O)c2ccccc2C1=O (stereo not given) -10.7%
O=C(NNC(=S)Nc1ccc(Br)cc1Cl)c1ccco1 -15.2%
CC(C)c1ccc(/C=C/C(=O)NNC(=O)c2cccnc2)cc1 -6.71%
COc1ccc2c(c1)c(=O)c(C(=O)c1ccc(Cl)cc1)cn2CC(=O)Nc1ccc(F)cc1 -6.67%

Potency, active:
O=C(NCc1ccccn1)c1cc(-c2ccccc2Cl)on1 14.1 µM
O=C(Nc1cc(=O)[nH]c2ncnn12)c1ccccc1Cl 22.4 µM
Clc1ccc(C2=CSC3=Nc4cccc5cccc(c45)N23)cc1 7.94 µM
Cc1cccc(-n2c(N)c(C(=O)N3CCN(C)CC3)sc2=S)c1 10 µM
Cc1ccc(-n2c(N)c(C(=O)N3CCOCC3)sc2=S)c(C)c1 7.94 µM
